Assay results as given in PubChem BioAssay (NCI).
Compounds without any hit were thinned out: in the full panel of roughly 83,000, 20% have a hit.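 Treatment: one concentration, 48 hours, 96-well format. Scoring: percent growth, with anything below 10 considered active.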 Active and inactive are the calls of the source.

test system: HOP-92 NSCLC; assay: NCI-60 one-dose screen, 48 h (100 = growth as untreated, 0 = no growth, -100 = all killed); conditions: 10 µM unless noted

With `CSc1nc(Nc2cccc(NC(=O)/C(C#N)=C/c3c(Cl)cccc3Cl)c2)c(C#N)c(-c2cccc([N+](=O)[O-])c2)n1` as the compound, how does the growth read?
The growth was 59.8% (inactive).

With `COc1ccc(-c2nc3ccc(-c4nc5ccc(N6CCN(c7ccccc7)CC6)cc5[nH]4)cc3[nH]2)cc1OC` as the compound, how does the growth read?
The growth was 13.6% (inactive).

Which growth does the source give for `COc1ccc(CCNc2nc3c(c(=O)n(Cc4ccc(Br)cc4)c(=O)n3C)n2C)cc1OC` here?
The growth was 92.8% (inactive).

`C=CCSSc1ncnc2c1ncn2C1OC(CO)C(O)C1O` (stereo unspecified) was tested. Which growth did it give?
Its growth is 28.2% (inactive).

`Cc1ccc(NC(=O)C2CCC(CN3CCN(C)CC3)CC2)cc1Nc1nccc(-c2cccnc2)n1` (stereo unspecified) was tested. Which growth did it give?
Its growth is 85.5% (inactive).

`COc1cc(/C=C/c2cc(O)c3cc(C(C)=O)c(=O)oc3c2)cc2c1O[C@]1(C)CC[C@@H](O)C(C)(C)[C@H]1C2` was tested. Which growth did it give?
The growth was 33.2% (inactive).

How did the growth turn out when `C=CC(=O)Nc1cccc(Nc2nc(SC)nc(-c3cccc([N+](=O)[O-])c3)c2C#N)c1` was run?
Its growth is -19.6% (active).

How did the growth turn out when `N#C/C(=C\c1ccc(-c2cc(C(F)(F)F)ccc2Cl)o1)c1nc(-c2ccco2)cs1` was run?
Its growth is 101% (inactive).

With `COCCNc1ccc2c3c(cccc13)C(=O)N(CCN(C)C)C2=O` as the compound, how does the growth read?
Its growth is 18.4% (inactive).

Which growth does the source give for `C=CC(=O)Nc1cccc(-c2nc(SC)nc(NCc3ccccc3)c2C#N)c1` here?
The growth was 48.1% (inactive).

For `COC(=O)c1cccc(NC(=O)c2ccc(-c3cccc(N)c3)o2)c1`, which growth is on record?
The growth was 106% (inactive).

With `N#Cc1c(-c2ccc(Cl)cc2)nc(N=Nc2c(O)[nH]c3ccc(Cl)cc23)nc1N1CCOCC1` as the compound, how does the growth read?
Its growth is 89.5% (inactive).

For `N#CN1CCC[C@H]1C(=O)N1CCc2c(-c3[nH]nc4ncccc34)cccc21`, which growth is on record?
Its growth is -21.6% (active).

test system: NCI-H522 lung; assay: as above; conditions: 10 µM unless noted

How did the growth turn out when `Nc1ccc(S(=O)(=O)O)c2ccc(N=Nc3ccc(N=Nc4ccc(S(=O)(=O)O)cc4)c4ccccc34)c(O)c12` was run?
Its growth is 89.4% (inactive).

How did the growth turn out when `CSc1ccc(-c2n[nH]nc2-c2cc3ccccc3s2)cc1` was run?
Its growth is 8.98% (active).

Which growth does the source give for `COc1ccc(C(=O)COc2ccc(/C=C3\COc4ccc(OC)cc4C3=O)cc2)cc1` here?
Its growth is 70.1% (inactive).

For `COc1cc(C=Nc2oc(-c3ccccc3)c(-c3ccccc3)c2C#N)cc(CN2CCCCC2)c1O`, which growth is on record?
Its growth is 88% (inactive).

`O=C1CC[C@H](c2ccc(O)c3c2C(=O)[C@@H]2O[C@@H]2C3=O)c2cccc(O)c21` was tested. Which growth did it give?
Its growth is -29.4% (active).

Which growth does the source give for `C#CC(F)(F)[C@]1(O)CC[C@H]2[C@@H]3CCC4=CC(=O)CCC4=C3[C@@H](c3ccc(C(C)=O)cc3)C[C@@]21C` here?
Its growth is -73% (active).

Which growth does the source give for `O=C(Cc1ccccc1Nc1c(Cl)cccc1Cl)NN1C(=O)/C(=C/c2ccc(Br)cc2)SC1=S` here?
Its growth is 93.9% (inactive).

`Cc1nn(-c2cc(=O)[nH]c3ccccc23)c(N)c1C#N` was tested. Which growth did it give?
Its growth is 95.6% (inactive).

With `CCn1c(Cc2ccccc2Nc2c(Cl)cccc2Cl)nnc1SCC(=O)NN1C(=O)/C(=C/c2cc(OC)c(O)c(OC)c2)SC1=S` as the compound, how does the growth read?
The growth was -1.58% (active).

With `Cc1cc(C)nc(SC2=C(Nc3cc(Cl)ccc3O)C(=O)N(Cc3ccccc3)C2=O)n1` as the compound, how does the growth read?
Its growth is 58.6% [30 µM] (inactive).

Which growth does the source give for `CCN(CC)c1ccc(/C=N\NC(=O)/C=C/C=C/c2ccc3c(c2)OCO3)c(O)c1` here?
The growth was 12.5% (inactive).

How did the growth turn out when `N#Cc1cnn(-c2nc3c(Cl)cccc3s2)c1N` was run?
The growth was 67.7% (inactive).

With `COc1ccc(S(=O)(=O)N2CC3(COC3)C2)cc1NC(=O)c1[nH]c(C)c2c1CCCCC2=O` as the compound, how does the growth read?
Its growth is 32.3% (inactive).

Which growth does the source give for `Cn1cc(C(=O)c2nc(-c3c[nH]c4ccc(F)cc34)no2)c2cc(F)ccc21` here?
The growth was 80.1% (inactive).

`O=C1C=C(OCC=C(Cl)Cl)C(=O)c2ccccc21` was tested. Which growth did it give?
Its growth is 51.8% (inactive).

For `Cc1cc(C)nc(SC2=C(Nc3cccc(Cl)c3)C(=O)N(Cc3ccccc3)C2=O)n1`, which growth is on record?
The growth was 67.9% [30 µM] (inactive).

How did the growth turn out when `O=c1cc(CSc2nnc(-c3ccc(F)cc3)o2)c2ccc3ccccc3c2o1` was run?
Its growth is 83.8% (inactive).

With `CCCn1c(=O)[nH]c(N)c([C@H]2c3ccccc3Oc3[nH]c(=O)n(CCC)c(=O)c32)c1=O` as the compound, how does the growth read?
The growth was 20.7% (inactive).

With `O=C(CCN1C(=O)/C(=C/c2ccc(Cl)cc2)SC1=S)NCCCN1CCOCC1` as the compound, how does the growth read?
Its growth is 88.9% (inactive).

How did the growth turn out when `Cc1nc2ccccc2n1C(=O)C[C@@H]1NC(=S)NC1=O` was run?
The growth was 96.8% (inactive).

Which growth does the source give for `O=C(N=Nc1c(O)[nH]c2ccc(Br)cc12)c1cc(-c2ccccc2)on1` here?
Its growth is 85% (inactive).

Which growth does the source give for `C=C(C)C(=O)Nc1ccc(NC(C)C)cc1` here?
Its growth is 159% (inactive).

`CC(O)CN1CC(O)=C(c2nc3ccccc3s2)C1=N` (stereo unspecified) was tested. Which growth did it give?
The growth was 99.9% (inactive).
